Laboratory results reported in the supplement of paper PMC7411054.
Where a name gives a salt, the structure may show the parent alone.

Columns and labels:
Assay in all cases: phenotypically active (imaging signature differs from DMSO and reproducible) at any of 0.3-9 uM (binary (1 = active, 0 = inactive)); higher = active
Conditions in all cases: treatment time: 24 h
[1] = test system: A549-ACTB-RAB5A
How it was run: (§1)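 Phenotypic activity depended on meeting both a deviation and a reproducibility criterion. The fifteen gene-edited A549, HepG2 and WPMY1 reporter lines were treated at 0.3, 1, 3 or 9 µM for 24 h, four wells each, then imaged live with features normalised to solvent control wells. Deviation required ≥3 of 4 wells past the 95th percentile of control Euclidean distances, and reproducibility a median replicate Pearson correlation above the 95th percentile of non-replicates.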

[2] = test system: A549-CANX-COX4
How it was run: as §1

[3] = test system: A549-GM130-SQSTM1
How it was run: as §1

[4] = test system: A549-TP53BP1-CLTA
How it was run: as §1

[5] = test system: A549-TUBA1B-RELA
How it was run: as §1

[6] = test system: HepG2-ACTB-RAB5A
How it was run: as §1

[7] = test system: HepG2-CANX-COX4
How it was run: as §1

[8] = test system: HepG2-GM130-SQSTM1
How it was run: as §1

[9] = test system: HepG2-TP53BP1-CLTA
How it was run: as §1

[10] = test system: HepG2-TUBA1B-RELA
How it was run: as §1

[11] = test system: WPMY1-ACTB-RAB5A
How it was run: as §1

[12] = test system: WPMY1-CANX-COX4
How it was run: as §1

[13] = test system: WPMY1-GM130-SQSTM1
How it was run: as §1

[14] = test system: WPMY1-TP53BP1-CLTA
How it was run: as §1

[15] = test system: WPMY1-TUBA1B-RELA
How it was run: as §1

Measured: phenotypically active

Cc1cccc(Nc2ccccc2C(=O)O)c1C [mefenamic-acid]
inactive: [1] 0 | [2] 0 | [3] 0 | [4] 0 | [5] 0 | [6] 0 | [7] 0 | [8] 0 | [9] 0 | [10] 0 | [11] 0 | [12] 0 | [13] 0 | [14] 0 | [15] 0

CCOC(=O)Nc1ccc2c(c1)N(C(=O)CCN1CCOCC1)c1ccccc1S2 [moracizine]
inactive: [1] 0 | [2] 0 | [3] 0 | [4] 0 | [5] 0 | [6] 0 | [7] 0 | [8] 0 | [9] 0 | [10] 0 | [11] 0 | [12] 0 | [13] 0 | [14] 0 | [15] 0

CC[C@H](C)C(=O)O[C@H]1C[C@H](O)C=C2C=C[C@H](C)[C@H](CC[C@@H](O)C[C@@H](O)CC(=O)O)[C@H]21 [pravastatin]
inactive: [1] 0 | [2] 0 | [3] 0 | [4] 0 | [5] 0 | [6] 0 | [7] 0 | [8] 0 | [9] 0 | [10] 0 | [11] 0 | [12] 0 | [13] 0 | [14] 0 | [15] 0

CC(C)(C)NC[C@H](O)COc1cccc2c1CCCC2=O [levobunolol]
inactive: [1] 0 | [2] 0 | [3] 0 | [4] 0 | [5] 0 | [6] 0 | [7] 0 | [8] 0 | [9] 0 | [10] 0 | [11] 0 | [12] 0 | [13] 0 | [14] 0 | [15] 0

CCOC(=O)C(C)(C)Oc1ccc(Cl)cc1 [Clofibrate]
inactive: [1] 0 | [2] 0 | [3] 0 | [4] 0 | [5] 0 | [6] 0 | [7] 0 | [8] 0 | [9] 0 | [10] 0 | [11] 0 | [12] 0 | [13] 0 | [14] 0 | [15] 0

C=C[C@H]1[C@H](O[C@@H]2O[C@H](CO)[C@@H](O)[C@H](O)[C@H]2O)OC=C2C(=O)NCC[C@H]21 [Bakankosine]
inactive: [1] 0 | [2] 0 | [3] 0 | [4] 0 | [5] 0 | [6] 0 | [7] 0 | [8] 0 | [9] 0 | [10] 0 | [11] 0 | [12] 0 | [13] 0 | [14] 0 | [15] 0

CC[C@]12CCCN3CCc4c(n(c5ccccc45)[C@@](O)(C(=O)OC)C1)[C@@H]32 [Vincamine]
inactive: [1] 0 | [2] 0 | [3] 0 | [4] 0 | [5] 0 | [6] 0 | [7] 0 | [8] 0 | [9] 0 | [10] 0 | [11] 0 | [12] 0 | [13] 0 | [14] 0 | [15] 0

OCCn1cc(-c2cnc3nnn(Cc4ccc5ncccc5c4)c3n2)cn1
inactive: [1] 0 | [2] 0 | [3] 0 | [4] 0 | [5] 0 | [6] 0 | [7] 0 | [8] 0 | [9] 0 | [10] 0 | [11] 0 | [12] 0 | [13] 0 | [14] 0 | [15] 0

NCCCC[C@H](N[C@@H](CCc1ccccc1)C(=O)O)C(=O)N1CCC[C@H]1C(=O)O [lisinopril]
inactive: [1] 0 | [2] 0 | [3] 0 | [4] 0 | [5] 0 | [6] 0 | [7] 0 | [8] 0 | [9] 0 | [10] 0 | [11] 0 | [12] 0 | [13] 0 | [14] 0 | [15] 0

CCCc1nn(C)c2c(=O)[nH]c(-c3cc(S(=O)(=O)N4CCN(C)CC4)ccc3OCC)nc12 [Sildenafil citrate]
inactive: [1] 0 | [2] 0 | [3] 0 | [4] 0 | [5] 0 | [6] 0 | [7] 0 | [8] 0 | [9] 0 | [10] 0 | [11] 0 | [12] 0 | [13] 0 | [14] 0 | [15] 0

COP(=O)(OC)OC(c1ccc(Cl)cc1)P(=O)(OC)OC (stereo not given)
inactive: [1] 0 | [2] 0 | [3] 0 | [4] 0 | [5] 0 | [6] 0 | [7] 0 | [8] 0 | [9] 0 | [10] 0 | [11] 0 | [12] 0 | [13] 0 | [14] 0 | [15] 0

O=C(Cn1ccnc1[N+](=O)[O-])NCc1ccccc1 [benznidazole]
inactive: [1] 0 | [2] 0 | [3] 0 | [4] 0 | [5] 0 | [6] 0 | [7] 0 | [8] 0 | [9] 0 | [10] 0 | [11] 0 | [12] 0 | [13] 0 | [14] 0 | [15] 0
